# Only some compounds are listed: those with a hit (about 1.5% of all), similar ones and a draw of the others.
# MRP1 act = H69AR viability gain despite doxorubicin, primary screen, MRP-1 activator project, H69AR cells, CellTiter-Glo; actives 0.61% (n = 140,000); AID 799, 2007; viability rescue; viability increase, % at 10 µM;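 active = viability gain under doxorubicin at or above a set limit, the compound median plus 3 SD, cut at about 4.7% in these data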;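 also: MRP-1 overexpressing cells given doxorubicin 25 µM after compound pretreatment; 18-22 h compound pretreatment then 72 h with doxorubicin before readout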
# hDAT+cocaine = changed hDAT dopamine uptake under cocaine IC80, either direction, primary screen, cocaine antagonist project, cell-based, LLC-PK1 hDAT, [14C]-dopamine uptake, MLSMR | actives 1.3% (n = 110,000) | Sodium-dependent dopamine transporter (Homo sapiens), Q01959 | LLC-PK1 hDAT cells, [14C]-dopamine uptake with cocaine IC80; actives deviate in either direction | B-score at 10 µM;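 active = Z score or B-score, a plate-position-corrected score, falls beyond the plate's 99.7% confidence bounds, in either direction; inactive = both scores lie inside the 99.7% bounds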
# Target sequence (Q01959 whole entry, looked up): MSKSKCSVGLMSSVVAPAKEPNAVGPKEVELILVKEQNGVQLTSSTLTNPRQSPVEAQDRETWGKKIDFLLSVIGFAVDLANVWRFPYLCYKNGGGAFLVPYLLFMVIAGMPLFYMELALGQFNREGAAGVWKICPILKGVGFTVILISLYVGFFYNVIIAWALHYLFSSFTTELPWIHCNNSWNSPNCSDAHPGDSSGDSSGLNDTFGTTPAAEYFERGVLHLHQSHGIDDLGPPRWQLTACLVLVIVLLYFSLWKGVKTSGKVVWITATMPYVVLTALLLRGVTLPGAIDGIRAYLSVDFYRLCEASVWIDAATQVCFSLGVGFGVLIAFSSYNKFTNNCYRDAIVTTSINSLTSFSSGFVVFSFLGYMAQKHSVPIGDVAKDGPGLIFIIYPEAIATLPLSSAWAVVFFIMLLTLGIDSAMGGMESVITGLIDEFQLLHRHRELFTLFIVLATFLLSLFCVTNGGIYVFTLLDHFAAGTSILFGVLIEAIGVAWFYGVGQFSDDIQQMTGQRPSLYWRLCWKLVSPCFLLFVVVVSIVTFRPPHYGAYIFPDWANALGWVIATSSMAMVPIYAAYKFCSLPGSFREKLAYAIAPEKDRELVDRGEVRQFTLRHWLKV
# MRP reversal = reversal of MRP1-mediated doxorubicin resistance, primary screen, H69AR cells, doxorubicin co-treatment | H69AR cells + 2 uM doxorubicin, CellTiter-Glo, 72 h | differential viability (reversal), % at 10 µM | actives 0.04% (n = 85,000) | AID 602, 2007;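 active = viability drop by adding the cancer drug above about 55%, with treated viability meeting a 40% cutoff, limit read from the data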;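 also: larger differential means the compound sensitizes cells more to doxorubicin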
# Hits are given with their value; i = inactive; nt = no result given.
SMILES,MRP1 act,hDAT+cocaine,MRP reversal
CC1(c2nnc(Cc3ccccc3)o2)CC(c2ccc(F)cc2)=NO1 (centres undefined),nt,i,nt
COc1ccccc1-c1nc(C#N)c(N2CCc3ccccc3C2)o1,5.3,i,i
Cc1onc(-c2c(F)cccc2Cl)c1C(=O)Nc1sc2c(c1C#N)CCC(C(C)(C)C)C2 (centres undefined),11,i,i
O=C(O)CCC(=O)N1CCN(c2cccc(Cl)c2)CC1,i,i,i
Cc1ccc([N+](=O)[O-])cc1NC(=O)CN1CCC(C)CC1,i,nt,nt
CC(Sc1ccc(Cl)cc1)C(=O)Nc1ccc(S(=O)(=O)N2CCOCC2)cc1 (centres undefined),i,i,i
Cc1oc(C(=O)Nc2ccc(C(=O)O)cc2)cc1COc1ccccc1,7.2,i,i
Cc1cc(C)c(N=Cc2c(O)n(-c3nccs3)c(=O)c3ccccc23)c(C)c1,7.5,nt,nt
COc1ccc(OCC(=O)O/N=C(\N)Cc2cccs2)cc1,i,nt,nt
Cc1cc(Br)cc(C)c1OCCCCN(C)C,i,i,nt
CC1(c2nnc(-c3ccncc3)o2)CC(c2ccc(F)cc2)=NO1 (centres undefined),nt,-2.3,nt
O=C(NNS(=O)(=O)c1ccc([N+](=O)[O-])cc1)c1cnn(-c2ccccc2)c1-n1cccc1,i,i,nt
COc1ccc(N2CCN(Cc3nc(N)nc(Nc4ccccc4OC)n3)CC2)cc1,i,i,i
CC(C)Cc1nc(N2CCC(C(N)=O)CC2)c2nnn(Cc3ccccc3)c2n1,i,i,nt
CC(C)CC(CO)N1CCN(C(=O)c2ccccc2)CCC1=O (centres undefined),nt,i,nt
O=C1CSC(=S)N1N=C1CCCCCC1,5.9,nt,nt
COc1ccc(S(=O)(=O)Cc2ccc(C(=O)N3CCc4ccccc4C3)o2)cc1,i,2.4,i
CC(C)n1c(SCc2ccc(Cl)cc2)nc2c1c(=O)[nH]c(=O)n2C,i,-3.1,i
CC(C)c1ccc(OCC(=O)N(Cc2ccccc2)c2ccccn2)cc1,i,nt,nt
Cc1nc2sc(-c3ccccc3)nn2c(=O)c1Br,i,nt,nt
CC(=O)/C(=N/Nc1ccccc1)Sc1nnc(C(O)c2ccccc2)n1-c1ccccc1 (centres undefined),i,nt,nt
CC(=O)Nc1ccc(OCC(O)CN2C(C)(C)CC(O)CC2(C)C)cc1 (centres undefined),i,nt,nt
CN=C1S/C(=C\c2ccc(N3CCOCC3)cc2C)C(=O)N1C,i,nt,nt
O=C(OCC(=O)N1CCN(C(=O)c2ccco2)CC1)c1cc(-c2ccccc2)nc2ccccc12,i,i,i
COc1ccc(CCNC(=O)CSc2nn(-c3ccccc3)c(=S)s2)cc1OC,i,nt,nt
SMILES,MRP1 act,hDAT+cocaine,MRP reversal
O=C(Cn1c(=O)[nH]c2ccsc2c1=O)NC1CCCCC1,i,-2.7,i
CCN(CC)CC#CCC(C)(c1ccccc1)c1ccccc1,i,i,nt
COc1ccc(/C=C2/SC(=S)N(CCC(=O)O)C2=O)cc1,i,i,nt
CCOc1cc(C2C(C(=O)c3ccc(C)o3)=C(O)C(=O)N2CCc2ccccc2)ccc1O (centres undefined),i,-4.6,i
CC(C)CCn1c(SCc2ccc(Cl)cc2)nc2c1c(=O)[nH]c(=O)n2C,i,i,i
CCOc1ccc(C2NC(=O)C(C#N)=C(S)N2c2ccc(C)cc2)cc1OC (centres undefined),i,i,i
COc1ccc(C(OC(=O)c2cccs2)C(=O)NCC2CCCO2)cc1 (centres undefined),i,i,nt
c1ccc2c(c1)OCC(c1nnc3sc(-c4ccc5c(c4)OCO5)nn13)O2 (centres undefined),i,-8.6,i
C=CCn1c(C)cc(C(=O)COC(=O)c2ccc3c(c2)NC(=O)CS3)c1C,i,nt,nt
CC(=O)CSc1nnc(-c2ccncc2)n1C,i,i,nt
COc1cccc(C(c2sc3nc(C)nn3c2O)N2CCN(c3ccccc3F)CC2)c1 (centres undefined),i,2.7,i
COc1cc(C2C(C(C)=O)=C(O)C(=O)N2CCc2ccc(OC)c(OC)c2)ccc1O (centres undefined),i,i,i
N#Cc1ccc(OCC(=O)N/N=C2/CC(c3ccccc3)Oc3ccccc32)cc1 (centres undefined),i,nt,nt
CCOc1ccccc1Nc1nc(N)nc(CN(C)C2CCCCC2)n1,i,i,80
OC(COCc1cccs1)CN1CCN(c2cccc(Cl)c2)CC1 (centres undefined),i,nt,nt
COC(C[C@H](O)C[C@H](O)COCc1ccccc1)OC,nt,i,nt
Cc1ccc2c(CC(=O)OCc3csc(C)n3)coc2c1,i,-7.4,i
Cc1cc(-c2ccccc2)n(-c2ccc(C(N)=O)cc2)n1,i,nt,nt
O=C(Cn1cc(C(F)(F)F)ccc1=O)N/N=C/c1ccc(Cl)cc1,i,nt,nt
N/C(=N/O)C(c1ccccc1)c1ccccc1,i,nt,nt
Cc1cccc2sc(NC(=O)C3c4ccccc4Oc4ccccc43)nc12,i,i,nt
COc1ccc(OCCn2c(=N)n(CCO)c3ccccc32)cc1,i,i,i
O=C(Nc1ccc(S(=O)(=O)NCc2ccccc2)cc1)c1ccc(Br)o1,i,i,i
CCOc1ccc(NC(=O)CN2CCN(CC(=O)c3ccc(OC)c(OC)c3)CC2)cc1,i,i,i
Cc1cccc(-n2c(SCC(=O)Nc3ncc(Cl)cc3Cl)nc3ccccc32)c1,5.9,nt,nt
SMILES,MRP1 act,hDAT+cocaine,MRP reversal
Cc1nc(N2CCC(C)CC2)c2nnn(Cc3ccccc3)c2n1,i,3.08,i
Cc1ccc(C=Nc2ccc(N(C)C)cc2)o1,i,i,65
O=S(=O)(Nc1nnc(-c2ccccc2)s1)c1ccc(Cl)cc1,i,-3,i
O=C(c1ccc([N+](=O)[O-])cc1)N(Cc1ccc(Cl)cc1)N1C(=O)CCCC1=O,i,-6.6,i
CCCCn1c(=NC(=O)c2ccc3c(c2)OCO3)c(C#N)cc2c(=O)n3cccc(C)c3nc21,i,i,i
COc1ccccc1Nc1nc(N)nc(CN2CCN(c3ccccc3F)CC2)n1,i,2.81,i
O=C(c1ccco1)n1nc(NCc2ccccc2)nc1NCc1ccccc1,i,i,i
CCOC(=O)c1nnc(-c2ccccc2)nc1NCc1ccccc1,i,i,nt
COC(=O)c1cc(NC(=O)Cc2ccccc2[N+](=O)[O-])cc(C(=O)OC)c1,i,i,nt
Cc1ccc(NC(=O)CNC(=O)c2cccs2)cc1S(=O)(=O)Nc1ccc(Cl)cc1,7.0,nt,nt
C=C1/C(=C\C=C2/CCC[C@]3(C)[C@@H]([C@H](C)/C=C/[C@@H](O)C4CC4)CC[C@@H]23)C[C@@H](O)C[C@@H]1O,nt,i,nt
COc1ccc(NC(=O)Cn2cc(C(=O)c3ccco3)c3ccccc32)cc1,6.7,i,i
CCOc1ccc(C(=O)NC(=S)Nc2ccccc2N2CCOCC2)cc1Br,i,nt,nt
COC(C/C=C/[C@@H](O)COCc1ccccc1)OC,nt,i,nt
CCO[C@H]1OC(C(=O)NC2CC2)=C[C@@H](c2ccccc2)[C@@H]1CCCO,nt,i,nt
Cc1ccccc1COCCN1CCN(S(=O)(=O)c2ccccc2)CCC1=O,nt,i,nt

# Compound activity as filed in PubChem.
